Laboratory results: patent US20130022590, “Compositions Comprising Zinc Finger Domains and Uses Therefor” (published 2013)

Target: T1, ZRANB2-F2 (Homo sapiens, UniProt O95218 O95218:65-95)
T1 chain: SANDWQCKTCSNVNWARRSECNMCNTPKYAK
Assay: FP; about 4-fold to 8-fold stated in p392
Settings: tags: GST fusion (FA); label: 5'-fluorescein; ssRNA
Method: Fluorescence Anisotropy titrations e.g., as shown in FIGS. 1D-F, 8 and 35, were carried out using standard protocols. In brief, 5′-Fluorescein-labeled RNA oligonucleotides were quantified by A₂₆₀, correcting for fluorescein absorbance by using A₄₉₃. For single-site experiments, the sequence […] (SEQ ID NO: 28), or single base mutants thereof, was used. For double-site experiments, two AGGUAA sites were separated by different length sequences as indicated, and the total oligonucleotide lengths were kept constant by the symmetrical addition of adenines to each end. […] Protein was titrated into this starting solution and anisotropy values measured on a Cary Eclipse fluorescence spectrophotometer fitted with manual polarizer and long-pass filters set to 475 and 515 nm for excitation and emission, respectively. […] Association constants were determined by nonlinear least squares regression analysis using a 1:1 binding model.
To determine whether changing arginine-82 (R82) would affect the binding preference of ZRANB2-F2 from GGU to GAU, the point mutation R82Q in ZNF 2 of ZRANB2 was made and the ability of both the wild type (W) protein and the R82Q mutant to bind to AGGUAA and AGAUAA was assessed by fluorescence anisotropy binding assays as described previously in Example 1.
With AGAUAA the binding signal was roughly 4 fold lower than AGGUAA.
